The campaign covered roughly 300,000 compounds. About 2,300 (0.77%) were called active. Shown is part of a subset that was picked to be rich in actives. Values without a mark were called inactive.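 How the source made its calls: active means more than half of replicate wells show activity change below -50%, luminescence cut by over half; inconclusive means some wells, but at most half, below -50%; inactive means no replicate well below -50%.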

This experiment in a line: blocking HSF1-driven luciferase expression – cell-based, NIH3T3, luminescence, primary screen (AID 2098).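 Further: luciferase reports HSF-1 transcriptional activity via heat shock element; 0% = median of DMSO wells and -100% = zero luminescence signal.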 The following applies: NIH3T3-HGL HSE-luciferase, MG132-induced, luminescence 8 h; stronger effect = lower value; screened at 7.5 µM (by protocol).
Regarding `O=C1CCCCC1Sc1ccc(Cl)cc1[N+](=O)[O-]` (stereo not drawn), the activity change, negative = inhibition is 3.95%.

In the case of `CCc1ccc(C(CNc2nc(C(F)(F)F)nc3ccccc23)N(C)C)cc1` (stereo not drawn), the activity change, negative = inhibition was -82% (active).

Consider `CCOc1ccc(C(=O)Nc2cc(Cl)ccc2-n2cncn2)cc1OC`, for which the activity change, negative = inhibition is -3.95%.

Turning to `CCCCn1c(N)c(N(CC(C)C)C(=O)c2ccc(-n3c(C)ccc3C)cc2)c(=O)[nH]c1=O`, the activity change, negative = inhibition is -2.25%.

In the case of `O=C(Nc1cccc2ncccc12)c1ccc(-c2ccc(Cl)cc2Cl)o1`, the activity change, negative = inhibition was 8.41%.

Consider `COc1ccc(NC(=O)/C(Cl)=C(/Cl)S(=O)Cc2ccc(C)cc2)cn1` (stereo not drawn), for which the activity change, negative = inhibition was -94.7% (active).

Regarding `Cc1ccnc(NS(=O)(=O)c2ccc(NC(=O)c3ccc(S(=O)(=O)N(C)C)cc3)cc2)n1`, the activity change, negative = inhibition was 1.75%.

As for `CC(=O)c1ccc(S(=O)(=O)Nc2ccc(-c3ccc4nncn4n3)cc2)cc1`, the activity change, negative = inhibition is 2.56%.

In the case of `CC1(C)O[C@@H]2CC3C4C[C@H](F)C5=CC(=O)C=CC5(C)C4C(O)CC3(C)[C@]2(C(=O)CO)O1` (stereo partly drawn), the activity change, negative = inhibition was -32.3%.

On to `N#CC1=C(N)Oc2n[nH]c(CSc3ccccc3)c2C12C(=O)Nc1ccccc12` (stereo not drawn), for which the activity change, negative = inhibition was -57.8% (active).

Take `CC(=O)Nc1cccc(C(=O)OCC(=O)NCc2cc(C)c(O)c(C)c2)c1`: the activity change, negative = inhibition was 9.36%.

For the molecule `COC(=O)CCCC1=CC2=CC(=O)C(C)(OC(=O)c3cccs3)C(=O)C2=CN1c1cccc(C#N)c1` (stereo not drawn), the activity change, negative = inhibition was 0.873%.

On to `COc1cc(C(=O)N(C)Cc2cccc(OC)c2OC)ccc1OCC(=O)Nc1cccc(C(F)(F)F)c1`, for which the activity change, negative = inhibition is -3.36%.

On to `O=C(NC1CCCCC1)c1cc([N+](=O)[O-])ccc1N1CCOCC1`, for which the activity change, negative = inhibition was 0.205%.

For the molecule `COc1ccccc1C(=O)NC(=S)Nc1ccccc1N1CCCCC1`, the activity change, negative = inhibition is -53.8% (active).

In the case of `NS(=O)(=O)c1ccc(CCNc2nc(C(F)(F)F)nc3ccccc23)cc1`, the activity change, negative = inhibition was -2.88%.

Take `COC(=O)c1sc(NC(=O)c2ccc(OC)cc2OC)nc1C`: the activity change, negative = inhibition is -40.1%.

In the case of `Cc1ccc(S(=O)(=O)N2CCOCC2)cc1C(=O)Nc1ccccc1N1CCCC1`, the activity change, negative = inhibition was 3.38%.

In the case of `Cc1cc(C)c(SCCc2ccncc2)c(C)c1`, the activity change, negative = inhibition was -16.4%.

As to `Cc1ccc(C(CNC(=O)Nc2ccccc2)N2CCN(C)CC2)cc1` (stereo not drawn), the activity change, negative = inhibition was -9.11%.

With `CN(C(=O)c1cc2c(=O)n3ccccc3nc2s1)C1CCCCC1`, the activity change, negative = inhibition was 23.2%.

Turning to `Cc1cc(C(=O)COC(=O)CNC(=O)c2ccc(F)cc2)c(C)n1Cc1ccco1`, the activity change, negative = inhibition is -53.9% (active).

Regarding `COc1ccccc1C(c1nnnn1CC1CCCO1)N1CCN(c2ccccc2)CC1` (stereo not drawn), the activity change, negative = inhibition was -0.551%.

With `COCCN(C(=O)COC(=O)Cc1cccc(OC)c1)c1c(N)n(Cc2ccccc2)c(=O)[nH]c1=O`, the activity change, negative = inhibition was -2.09%.

For the molecule `NS(=O)(=O)c1ccc(CNC(=O)c2cccc(Oc3ccccc3)c2)cc1`, the activity change, negative = inhibition was -1.65%.

As to `O=C(c1noc2c1CCCC2)N1CCc2ccccc2C1`, the activity change, negative = inhibition is 12.4%.

Turning to `CC(C)Cn1c(N2CCN(C(=O)/C=C/c3ccccc3)CC2)nc2ccccc21`, the activity change, negative = inhibition was -65.4% (active).

Take `O=C(NCc1ccccc1)c1ccc(CNc2c(N3CCCC3)c(=O)c2=O)cc1`: the activity change, negative = inhibition was -3.59%.

As to `O=C1CCc2cc(S(=O)(=O)Nc3ccc(C(F)(F)F)cc3)cc3c2N1CC3`, the activity change, negative = inhibition is -0.158%.

In the case of `Cc1ccc(S(=O)(=O)CCC(=O)OCC(=O)N(C)C2CCS(=O)(=O)C2)cc1` (stereo not drawn), the activity change, negative = inhibition is -3.16%.

As to `COc1cc(SC)ccc1C(=O)Nc1cc(C)ccn1`, the activity change, negative = inhibition was 28.6%.

For the molecule `COc1ccc(CCNCC(O)Cn2ccc3ccccc32)cc1OC` (stereo not drawn), the activity change, negative = inhibition is -87.6% (active).

On to `CC(=O)Nc1ccc(NC(=O)C(C)OC(=O)C2CC(=O)N(CCc3ccccc3)C2)cc1` (stereo not drawn), for which the activity change, negative = inhibition is -2.7%.

Take `CCN(CC(=O)N1CCCC1)S(=O)(=O)c1ccc(F)cc1`: the activity change, negative = inhibition was -65.5% (active).

Take `NC(=O)C1=C[C@H](c2csc3ccccc23)C[C@H](OCc2ccc(CO)cc2)O1`: the activity change, negative = inhibition is 5.45%.

For `COc1cccc(OC)c1C(=O)Nc1sc2c(c1C(N)=O)CCCC2`, the activity change, negative = inhibition was -3.68%.

As for `O=C(c1cc(-c2ccco2)nc2ccccc12)N(Cc1nnc(-c2ccc(Cl)cc2)o1)C1CC1`, the activity change, negative = inhibition was 8.92%.

On to `CC1(C)S[C@@H]2[C@H](NC(=O)COc3ccccc3)C(=O)N2C1C(=O)OCc1ccccc1` (stereo partly drawn), for which the activity change, negative = inhibition is 5.03%.

Turning to `Cc1ccc(CSCC(=O)N(C)CC(=O)Nc2ccc(C)cc2)cc1`, the activity change, negative = inhibition is -72.3% (active).

`COc1ccc(CNC(=O)C2CCCC2)cc1`: the activity change, negative = inhibition was -0.797%.

Regarding `OCCCNc1nc(-c2ccccc2)c2cc(Cl)ccc2n1`, the activity change, negative = inhibition was -1.41%.

Regarding `CC(Oc1ccc(F)cc1)C(=O)Nc1cc(S(=O)(=O)N2CCOCC2)ccc1N1CCN(C)CC1` (stereo not drawn), the activity change, negative = inhibition was -4.5%.

Consider `O=C(Cc1ccc(Cl)cc1)NC1CCS(=O)(=O)C1` (stereo not drawn), for which the activity change, negative = inhibition was 0.993%.

On to `Cc1cc(C(=O)CCC(=O)NNC(=O)c2ccccc2O)c(C)s1`, for which the activity change, negative = inhibition was 1.38%.

In the case of `CC(C)(CCl)C(=O)Nc1ccc(Sc2ccc(F)cc2)cc1`, the activity change, negative = inhibition was 6.39%.

`Cc1ccc(S(=O)(=O)N2CCN(C(=O)c3ccc(-n4cncn4)c([N+](=O)[O-])c3)CC2)cc1`: the activity change, negative = inhibition is -4.92%.

In the case of `CCCCC(CC)CNC(=O)CCCCn1c(=O)[nH]c2ccsc2c1=O` (stereo not drawn), the activity change, negative = inhibition is 1.08%.

`Cc1cc(Cl)ccc1NC(=S)N1CCC(C(N)=O)(N2CCCCC2)CC1`: the activity change, negative = inhibition is 1.76%.

Turning to `Cc1cc(Br)ccc1NC(=O)CN(C)C(=O)CN1C(=O)NC2(CCCC2)C1=O`, the activity change, negative = inhibition was -4.3%.

With `O=S1(=O)CC/C(=N\Nc2ccc(F)cc2)c2ccsc21`, the activity change, negative = inhibition is -74.8% (active).

Take `CCOc1ccc(NCCC(=O)c2ccc3c(c2)OCO3)cc1`: the activity change, negative = inhibition is -1.61%.

In the case of `O=C(CN(c1cc(C(F)(F)F)ccc1Cl)S(=O)(=O)c1ccccc1)NCc1cccnc1`, the activity change, negative = inhibition was 6.77%.

Regarding `CC1COc2ccccc2N1C(=O)c1ccc(F)cc1` (stereo not drawn), the activity change, negative = inhibition was -77.4% (active).

Take `CN1CCN(c2cc(=O)n(-c3ccc(Cl)cc3)c(=O)[nH]2)CC1`: the activity change, negative = inhibition was -10.9%.

For the molecule `Cc1ccc(OCC(=O)c2cc(C)n(Cc3ccco3)c2C)c([N+](=O)[O-])n1`, the activity change, negative = inhibition is -39.8%.

Take `COc1ccc(Cl)cc1C=CC=NNC(=O)c1ccncc1`: the activity change, negative = inhibition is 5.04%.

As for `COc1ccc(OCc2cccc(C(=O)N3CCCC3)c2)cc1`, the activity change, negative = inhibition is -11%.

Take `O=C(O)CCn1c(O)c(C=C2N=c3ccccc3=N2)sc1=S`: the activity change, negative = inhibition was -52.2% (active).

For `COc1cccc(CN(C)CC2CCCN(CCc3ccc(Cl)cc3)C2)c1OC` (stereo not drawn), the activity change, negative = inhibition is -81.7% (active).

In the case of `Cc1sc2nc(CSCC(=O)NC3CCCCC3)[nH]c(=O)c2c1C`, the activity change, negative = inhibition was 16.5%.

For `CN(Cc1c(F)cccc1Cl)C(=O)CNC(=O)c1ccc2c(c1)OCO2`, the activity change, negative = inhibition was 2.65%.

For `CN(C)S(=O)(=O)c1cccc(NC(=O)Cc2ccsc2)c1`, the activity change, negative = inhibition is 5.64%.

Take `COc1ccc(C(=O)N/N=C2\CCS(=O)(=O)c3ccc(F)cc32)cc1OC`: the activity change, negative = inhibition was 9.4%.

Regarding `Cc1cc(C)c(-c2csc(NC(=O)CCCc3nc4ccccc4c(=O)[nH]3)n2)c(C)c1`, the activity change, negative = inhibition is -1.35%.

Turning to `C=C(C)C(=O)O[C@H]1C/C(C)=C\C(=O)/C=C(\C)[C@H](O)[C@@H]2OC(=O)C(=C)[C@@H]21`, the activity change, negative = inhibition was -73.5% (active).

On to `Cc1cc(/C=N/n2cnnc2)c(C)n1-c1ccc2ncccc2c1`, for which the activity change, negative = inhibition is -11.6%.

Take `Cc1ccc(C(=O)CN2C(=O)NC3(CCc4ccccc43)C2=O)c(C)c1` (stereo not drawn): the activity change, negative = inhibition is 6.44%.

In the case of `CN1CCN(C(=O)C2C3C=CC(C3)C2C(=O)O)CC1` (stereo not drawn), the activity change, negative = inhibition is -0.614%.

With `CCOC(=O)N1CCN(C(=S)Nc2ccc(C)cc2C)CC1`, the activity change, negative = inhibition is -68.8% (active).

Consider `O=C1[C@H]2[C@@H](c3ccc(Cl)cc3)N3C(=O)N(c4cccc(F)c4)C(=O)[C@@]3(Cc3ccccc3)[C@H]2C(=O)N1C1CCCCC1`, for which the activity change, negative = inhibition is 8.08%.

On to `CCCN(CCc1ccccc1)C1CCc2c(O)cccc2C1` (stereo not drawn), for which the activity change, negative = inhibition was 7.71%.

On to `O=S(=O)(/C=C/c1ccccc1)N1CCNCC1`, for which the activity change, negative = inhibition is 0.181%.

Regarding `COc1ccc(C(=O)OCC(=O)NCCCc2ccccc2)cc1OC`, the activity change, negative = inhibition was -6.5%.

In the case of `O=C(COC(=O)c1cnccn1)Nc1ccc(Cl)cc1C(F)(F)F`, the activity change, negative = inhibition was -5.67%.

Regarding `O=C(Nc1cccnc1)c1noc2c1CCCCC2`, the activity change, negative = inhibition was -52.6% (active).

As for `COC(=O)c1nc2n(n1)C(c1ccc([N+](=O)[O-])cc1)C(C(=O)Nc1ccc(Cl)cc1)=C(C)N2` (stereo not drawn), the activity change, negative = inhibition was -14.3%.

For the molecule `N/C(=N\OC(=O)CCC1CCCCC1)c1ccccn1`, the activity change, negative = inhibition is 17.7%.

Take `Cc1cccc(NC(=O)Nc2ccc(OCc3ccccc3)cc2)n1`: the activity change, negative = inhibition is 1.3%.

As for `Oc1ccc(Br)cc1/C=N/Nc1ccccn1`, the activity change, negative = inhibition was -72.1% (active).

With `Cc1ccc(CN2CCN(c3ccccc3Cl)CC2)o1`, the activity change, negative = inhibition was -5.3%.

Consider `CCN(C(=O)CSc1nnc(-c2ccncc2)o1)c1ccccc1`, for which the activity change, negative = inhibition is -5.45%.

`CCCNC(=O)CCn1cc(-c2ccc(OC)cc2)nc1CCN`: the activity change, negative = inhibition is -7.76%.

As to `Cc1ccc(/C=C2\SC(=S)N(CCC(=O)Nc3ccc(O)cc3)C2=O)cc1`, the activity change, negative = inhibition was 2.79%.

`O=C(Nc1c(Br)cc2c(c1Br)Cc1ccccc1-2)C(F)(F)F`: the activity change, negative = inhibition was -5.38%.

`CSC1=N/C(=C\C=C\c2cccs2)C(=O)S1`: the activity change, negative = inhibition is -67.1% (active).

With `O=C(O)CCn1c(Cc2ccccc2)nc2ccccc21`, the activity change, negative = inhibition was 0.662%.

As for `CCCCn1c(N)c(N(CC(C)C)C(=O)c2ccc(Br)o2)c(=O)[nH]c1=O`, the activity change, negative = inhibition was 4.02%.

On to `CCCCn1c(N)c(N(CCOC)C(=O)c2cccc(OCc3ccccc3)c2)c(=O)[nH]c1=O`, for which the activity change, negative = inhibition was -6.51%.

The values are drawn from PubChem BioAssay AID2098 (Broad Institute, 2009).
